Compounds with a hit are over-represented: about 2.5% of the library has one in this group of screens.
D2 ag-1: Beta-Arrestin HTS for Positive Allosteric Modulators of the Human D2 Dopamine Receptor: Agonists; D(2) dopamine receptor (Homo sapiens), P14416; activation, % (no concentration beside the values); AID 624465, 2012; DiscoveRx PathHunter D2 beta-arrestin, luminescence, 90 min; 100% = 57 uM dopamine signal; actives 0.084% (n = 360,000); in the data active means activation above about 40%; inconclusive means between about 15% and that limit
Target sequence (P14416 whole entry, looked up): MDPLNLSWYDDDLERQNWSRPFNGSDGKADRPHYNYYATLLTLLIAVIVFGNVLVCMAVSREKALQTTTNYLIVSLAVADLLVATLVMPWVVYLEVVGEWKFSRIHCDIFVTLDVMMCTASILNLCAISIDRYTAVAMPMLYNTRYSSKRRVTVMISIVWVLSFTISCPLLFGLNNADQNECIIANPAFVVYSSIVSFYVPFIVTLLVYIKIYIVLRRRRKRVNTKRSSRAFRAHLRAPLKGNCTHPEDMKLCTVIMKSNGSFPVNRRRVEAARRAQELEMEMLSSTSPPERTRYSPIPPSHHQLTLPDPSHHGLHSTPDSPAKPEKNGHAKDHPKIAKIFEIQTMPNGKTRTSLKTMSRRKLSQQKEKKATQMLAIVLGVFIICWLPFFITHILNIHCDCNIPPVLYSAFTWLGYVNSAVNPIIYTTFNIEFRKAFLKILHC
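Agonist mode: compounds alone added to overnight-plated D2 PathHunter cells for 90 min at 37 C, with 57 uM final dopamine (EC100) defining full response. Beta-arrestin recruitment detected by chemiluminescent reagent, read after 1 h at ambient temperature.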
D2 ag-2: HTS Assay for Allosteric Agonists of the Human D2 Dopamine Receptor: Primary Screen for Agonists; activation, % at 2 µM; AID 485358, 2010; HEK293 T-REx D2 cells, calcium flux agonist mode; actives 0.53% (n = 340,000);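 active means activation over 3 SD above normal in the single-dose calcium agonist read, cut at about 30% in these data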; further: 0% is about no effect
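Tetracycline-induced HEK293 Trex cells with D2 receptor force-coupled to calcium signaling, plated overnight at 30 C and loaded with no-wash calcium dye. Calcium flux read kinetically for 180 s after compound addition; responses flag agonists.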
D2 antagonist: HTS Assay for Allosteric Antagonists of the Human D2 Dopamine Receptor: Primary Screen for Antagonists. D(2) dopamine receptor (Homo sapiens), P14416. HEK293 TREx D2 cells, calcium flux, dopamine EC80. inhibition, % at 10 µM. actives 2% (n = 340,000). AID 485344, 2010; in the data active means inhibition above about 30%; inactive means below that, where a call was filed; further: 0% is about no effect
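Tetracycline-induced HEK293 T-REx cells expressing D2 force-coupled to calcium signalling were dye-loaded, exposed to compound for 180 s, then challenged with an EC80 of dopamine; calcium flux was followed kinetically for a further 180 s.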
D2 PAM-1: Beta-Arrestin HTS for Positive Allosteric Modulators of the Human D2 Dopamine Receptor: Potentiators. DiscoveRx D2 beta-arrestin cells, luminescence, 90 min; 100% = 57 uM dopamine signal. potentiation, % (concentration not given with the values). actives 0.23% (n = 360,000); in the data active means potentiation above about 50%; inconclusive means mostly about 30% to 49%
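D2 cells co-treated with compound plus 50 nM dopamine (EC20) for 90 min at 37 deg C to detect potentiation. Beta-arrestin recruitment was read as enzyme-fragment luminescence after 1 h at ambient temperature. Full response was set by 57 uM dopamine.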
D2 PAM-2: HTS Assay for Positive Allosteric Modulators of the Human D2 Dopamine Receptor: Primary Screen for Potentiators | D(2) dopamine receptor (Homo sapiens), P14416 | HEK293 T-REx D2, calcium flux, EC20 dopamine potentiation | potentiation, % at 10 µM | actives 0.34% (n = 340,000);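 active means potentiation over 3 SD above the plate norm, cut at about 30% in these data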; further: 0% is about no effect
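Tetracycline-induced Hek293 Trex D2 cells, force-coupled to calcium, loaded with no-wash calcium dye. Compound added with 180 s kinetic read for agonism, then EC20 dopamine and a further 180 s read for potentiation.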
Anesthetic bind: qHTS Assay for Identification of Novel General Anesthetics. apoferritin/1-aminoanthracene competitive binding, fluorescence. Potency, µM (top dose mostly 77.5 µM), for inactives: at the highest dose activity change, negative = displacement, hits mostly inhibitors. actives 0.074% (n = 350,000). AID 485281, 2010; active means well fitted inhibition curve with a large enough effect; inconclusive means small, poorly fitted or top-dose-only effect; inactive means no such curve, though single readings can be large or run the other way; further: potency means the concentration at half of the fitted maximal effect; on the % scale 0 is the no-effect control and ±100 the full control effect; nearly all actives have a fitted effect of over 20% in size
Target sequence (P02791 2-175 limits assumed): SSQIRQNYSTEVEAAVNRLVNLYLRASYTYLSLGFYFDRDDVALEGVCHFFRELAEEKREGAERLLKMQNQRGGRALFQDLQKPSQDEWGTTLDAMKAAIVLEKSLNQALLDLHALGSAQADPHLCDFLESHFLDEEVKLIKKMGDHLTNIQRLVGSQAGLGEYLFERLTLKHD
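Concentration-response curves derived by four-parameter Hill fitting of normalized fluorescence, where compounds displaced 1-AMA from 10 uM horse apoferritin following a brief 10 min room-temperature incubation; propofol titration acted as positive control.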
* hit, by the source's call.

Screening CSc1nc(C)cc(OCC(=O)n2nc(C)cc2C)n1 returned D2 ag-1 -2, D2 ag-2 0, D2 antagonist -6, D2 PAM-1 -7, D2 PAM-2 -6 and Anesthetic bind -10%.
For COc1ccccc1N1CCN(C2CCCN(C(=O)c3ccoc3C)C2)CC1 (configuration not stated) the results were D2 ag-1 -3, D2 ag-2 0, D2 antagonist 31*, D2 PAM-1 -47, D2 PAM-2 -16 and Anesthetic bind -10%.
For O=C(CCN1CCN(C(=O)c2ccco2)CC1)Nc1ccc(F)cc1 the results were D2 ag-1 0, D2 ag-2 33*, D2 antagonist 11, D2 PAM-1 -13, D2 PAM-2 -27 and Anesthetic bind 10%.
Screening CC(=O)c1ccc(OCC(O)CN2C(C)CCCC2C)cc1 (configuration not stated) returned D2 ag-1 -3, D2 ag-2 1, D2 antagonist -6, D2 PAM-1 0, D2 PAM-2 -11 and Anesthetic bind -6%.
For CC1CCC2(CC1)NC(=O)c1ccccc1O2 (configuration not stated) the results were D2 ag-1 -3, D2 ag-2 1, D2 antagonist 2, D2 PAM-1 -2, D2 PAM-2 32* and Anesthetic bind inconclusive.
`O=C(CSc1nnc(-c2cccnc2)n1Cc1ccccc1)NCc1ccccc1` gave D2 ag-1 -1, D2 ag-2 0, D2 antagonist 35*, D2 PAM-1 -10, D2 PAM-2 -5 and Anesthetic bind -9%.
For CCC(C)N1C(=O)c2ccccc2C1C(=O)NC1CCCCCC1 (configuration not stated) the results were D2 ag-1 -2, D2 ag-2 0, D2 antagonist -17, D2 PAM-1 -16, D2 PAM-2 -2 and Anesthetic bind 7%.
`COc1ccc(OC)c(NC(=O)CCN2CCN(Cc3ccccc3)CC2)c1` gave D2 ag-1 3, D2 ag-2 36*, D2 antagonist 23, D2 PAM-1 -14, D2 PAM-2 -13 and Anesthetic bind -12%.
N/C(=N\OC(=O)c1ccco1)c1cccc([N+](=O)[O-])c1 was read as D2 ag-1 inconclusive, D2 ag-2 1, D2 antagonist -5, D2 PAM-1 81*, D2 PAM-2 -2 and Anesthetic bind -11%.
COc1ccc(Cl)cc1CN1CCN(c2nc(C)cc(C)c2C#N)CC1 was read as D2 ag-1 -3, D2 ag-2 0, D2 antagonist 41*, D2 PAM-1 -29, D2 PAM-2 -25 and Anesthetic bind 7%.
For O=C(CNC(=O)c1ccc(Cl)cc1)OCC(=O)c1ccccc1 the results were D2 ag-1 -5, D2 ag-2 -1, D2 antagonist -6, D2 PAM-1 -19, D2 PAM-2 -7 and Anesthetic bind inconclusive.
Screening N/C(=N\OC(=O)c1ccccc1F)c1cccc([N+](=O)[O-])c1 returned D2 ag-1 66*, D2 ag-2 4, D2 antagonist 6, D2 PAM-1 16, D2 PAM-2 6 and Anesthetic bind -12%.
N#Cc1ccc(COc2cccc3cccnc23)cc1 was read as D2 ag-1 1, D2 ag-2 0, D2 antagonist -7, D2 PAM-1 0, D2 PAM-2 31* and Anesthetic bind 5%.
`CC1CCN(CCOc2cc(Cl)ccc2Cl)CC1` gave D2 ag-1 1, D2 ag-2 4, D2 antagonist 72*, D2 PAM-1 -19, D2 PAM-2 -30 and Anesthetic bind -23%.
`O=C(CN(CCCN1CCOCC1)C(=O)Cn1nnc(-c2ccc(F)cc2)n1)NC1CCCCC1` gave D2 ag-1 -4, D2 ag-2 1, D2 antagonist 1, D2 PAM-1 -14, D2 PAM-2 -10 and Anesthetic bind -11%.
`O=C(N/N=C/c1c(F)cccc1Cl)c1ccc(Cn2cc(Br)cn2)o1` gave D2 ag-1 -4, D2 ag-2 -3, D2 antagonist -7, D2 PAM-1 -11, D2 PAM-2 -7 and Anesthetic bind -4%.
CCN(CC)CCOC(=O)c1ccc(NC(=O)c2cn(-c3ccccc3)nc2-c2cccs2)cc1 was read as D2 ag-1 -1, D2 ag-2 2, D2 antagonist -17, D2 PAM-1 -11, D2 PAM-2 3 and Anesthetic bind -10%.
For COc1cc(OC)cc(C(=O)NC(C(=O)Nc2ccc(N3CCOCC3)cc2)C(C)C)c1 (configuration not stated) the results were D2 ag-1 1, D2 ag-2 0, D2 antagonist 2, D2 PAM-1 -21 and D2 PAM-2 -5.
For CCCN1CCN(CCCNC(=O)c2cc3c(=O)oc4ccc(C)cc4c3s2)CC1 the results were D2 ag-1 -2, D2 ag-2 0, D2 antagonist 5, D2 PAM-1 -11, D2 PAM-2 34* and Anesthetic bind -10%.
Screening COC(=O)c1[nH]c2cccc(OC)c2c1NC(=O)CCN1CCN(c2ccccc2F)CC1 returned D2 ag-2 44*, D2 antagonist 74*, D2 PAM-2 -28 and Anesthetic bind 0%.
O=C(Nc1cc(Cl)cc(Cl)c1)c1ccc(F)c(S(=O)(=O)N2CCCC2)c1 was read as D2 ag-2 2, D2 PAM-2 -13 and Anesthetic bind -16%.
Screening C/C(N)=C(/C#N)C(=O)COC(=O)CC12CC3CC(CC(C3)C1)C2 returned D2 ag-1 -1, D2 ag-2 0, D2 antagonist -6, D2 PAM-1 4, D2 PAM-2 -5 and Anesthetic bind 18µM*.
COCCn1c(SCC(=O)NCc2ccc3c(c2)OCO3)nnc1C(C)C was read as D2 ag-1 -2, D2 ag-2 1, D2 antagonist -18, D2 PAM-1 -3, D2 PAM-2 0 and Anesthetic bind -7%.
For CCCc1cc(=O)oc2cc(C)cc(OCC(=O)NC(Cc3c[nH]c4ccc(O)cc34)C(=O)O)c12 (configuration not stated) the results were D2 ag-1 -4, D2 ag-2 0, D2 antagonist -24, D2 PAM-1 -2, D2 PAM-2 8 and Anesthetic bind -8%.
`CCCC(=N)C1=C(O)CC(CC(C)SCC)CC1=O` (configuration not stated) gave D2 ag-1 -2, D2 ag-2 0, D2 antagonist -8, D2 PAM-1 5, D2 PAM-2 -11 and Anesthetic bind inconclusive.
Screening COCc1ccc(C(=O)N2CCCC(C(=O)c3ccc(SC)cc3)C2)o1 (configuration not stated) returned D2 ag-1 -2, D2 ag-2 0, D2 antagonist -13, D2 PAM-1 3, D2 PAM-2 -1 and Anesthetic bind -19%.
